UHRF1 MBD2 ctr: UHRF1 methyl-DNA binding inhibition | Q96T88 | UHRF1 binding to methylated oligo, TR-FRET | inhibition, % at 4.4 µM | 0.75% of 370,000 active | AID 687016; in the data active means inhibition above about 21%;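 further: UHRF1 SRA domain binding a hemimethylated CpG hairpin DNA probe; 0% = median of test compound wells and 100% = reference inhibitor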
PRMT1 FP inh: PRMT1 (human) inhibition, primary screen; Q99873; recombinant PRMT1, activity-based probe fluorescence polarization; inhibition, % at 2.79 µM; 1.3% of 370,000 active;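 active means inhibition above about 21% made by adding two undisclosed values, limit read from the data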
MBD2 inh: inhibitors of human MBD2 binding to methylated oligonucleotide; inhibition, % at 4.4 µM; TR-FRET; 0.31% of 370,000 active; in the data active means inhibition above about 13%
Target sequence (Q9UBB5 whole entry, looked up): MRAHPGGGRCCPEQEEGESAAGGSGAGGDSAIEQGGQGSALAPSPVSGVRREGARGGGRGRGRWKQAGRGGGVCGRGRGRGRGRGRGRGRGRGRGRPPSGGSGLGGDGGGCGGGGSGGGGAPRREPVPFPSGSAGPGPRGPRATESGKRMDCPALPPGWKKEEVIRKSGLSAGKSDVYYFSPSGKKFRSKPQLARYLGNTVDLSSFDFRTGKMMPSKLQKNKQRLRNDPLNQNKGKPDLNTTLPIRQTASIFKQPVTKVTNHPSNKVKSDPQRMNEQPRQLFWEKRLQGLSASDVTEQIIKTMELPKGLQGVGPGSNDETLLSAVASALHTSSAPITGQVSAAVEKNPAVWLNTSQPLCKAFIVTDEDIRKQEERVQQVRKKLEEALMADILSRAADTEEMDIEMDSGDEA
LEDGF integ inh: blocks HIV-1 LEDGF/p75-dependent DNA integration. 0.64% of 370,000 active. TR-FRET IN-LEDGF/p75 DNA integration, Eu/Cy5. inhibition, % at 3.7 µM. AID 743269;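 active means inhibition above the screen-wide mean plus 3 SD, cut at about 13% in these data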;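 further: signal is the Cy5 over europium emission ratio at 671 and 618 nm; 0% = plate median of compound wells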
Active calls of the source: *. Hits are enriched below; roughly 2.5% of the tested compounds scored in any of these assays.

SMILES	UHRF1 MBD2 ctr	PRMT1 FP inh	MBD2 inh	LEDGF integ inh
COc1ccc(C2=NN(c3nc(-c4ccccc4)c(CC(=O)O)s3)C(c3ccco3)C2)cc1 (stereo not given)	-1	22*	-2	6
O=C(NN1CC(C(=O)OCc2ccccc2F)CC1=O)c1ccccc1 (stereo not given)	22*	4	5	0
COC(=O)c1cc(C)nc(Sc2ccccc2N)n1	-3	25*	-4	4
CC1(C)Cc2ccccc2C(=O)N1	0	2	2	-1
C=CCN(CC#CC1=CCCCC1)Cc1ccc(OC)cc1OC	-1	-2	-1	3
COc1ccc(CC(=O)NCC2CCCN(Cc3cc(OC)cc(OC)c3)C2)cc1 (stereo not given)	4	-3	-1	4
COc1cccc(C(=O)Nc2ccccc2-c2ccccc2)c1	22*	0	8	7
C#CCN(C[C@@H]1[C@@H](OC(=O)NC2CCCC2)[C@@H](OC(=O)NC2CCCC2)CN(C(=O)OC(C)C)N1C(=O)OC(C)C)S(=O)(=O)c1ccc(C)cc1	1	-4	4	5
Cc1cc(-c2ccccc2)c2c(=O)[nH][nH]c2n1	49*	-2	-2	-2
COc1ccc(N2CSC3=C(C#N)C(c4ccc(OC)c(OC)c4)CC(=O)N3C2)c(OC)c1 (stereo not given)	-4	47*	-12	3
CC1=NN(c2ccc(C(=O)O)c(N)c2)C(=O)C1	28*	10	1	31*
CC1(C)CC(=O)C(C=Nc2ccc(O)cc2)=C(O)C1	2	5	1	0
CC(C)=C(NC(=O)c1ccccc1)C(=O)Nc1cccc(C(=O)O)c1	0	-1	0	2
Cc1ccccc1CC(=O)N1CCCC1	3	-3	-1	2
O=C(Nc1ccc(Cl)cc1Cl)O[C@@H]1CC[C@@]23CCCN2C(=O)CCC[C@H]3C1	5	2	6	-2
C=CC[C@@H]1NN2C(=O)[C@@H](CCc3ccccc3)[C@@H]3c4ccccc4C=NN3[C@@H]2c2ccccc21	83*	-1	5	2
CCCS(=O)(=O)NC(=O)C1(C)CCN(C(=O)c2cc(C)on2)C1 (stereo not given)	4	-1	4	-6
O=C1CCCC2=C1C(c1ccc(O)c(O)c1)Nc1ccc3ncccc3c12 (stereo not given)	4	34*	5	7
S=C(NCc1ccco1)Nc1ccc(Br)cn1	-3	6	-4	1
O=C1CCCN1CC1CCCN(Cc2nc(COc3ccccc3)no2)C1 (stereo not given)	23*	-2	2	0
Cn1cnc([N+](=O)[O-])c1Sc1nnc(-c2ccccc2)c(-c2ccccc2)n1	4	24*	7	-3
COc1ccc2nc(C)cc(Sc3nc4ccccc4s3)c2c1	-1	2	1	-7
O=C(CCNC(=O)c1ccc(Br)cc1)Nc1cccc(S(=O)(=O)N2CCCC2)c1	36*	4	9	-4
C[C@@H]1CN([C@H](C)CO)S(=O)(=O)c2ccc(C#CC3CCCC3)cc2O[C@H]1CN(C)C(=O)Cc1ccccc1	22*	-2	10	3
O=C1CC(N2CCOCC2)C(=O)N1c1cc(Cl)cc(Cl)c1 (stereo not given)	4	7	2	7
SMILES	UHRF1 MBD2 ctr	PRMT1 FP inh	MBD2 inh	LEDGF integ inh
CCOC(=O)COc1ccc(S(=O)(=O)NC2CC2)cc1	0	-2	1	-2
COc1cccc2c1C(=O)c1c(O)c3c(c(O)c1C2=O)C[C@@](O)(C(=O)CO)C[C@@H]3O[C@H]1C[C@H](N)[C@H](O)[C@H](C)O1	94*	129*	110*	13
CCOc1ccc(S(=O)(=O)N2CCN=C2c2ccccc2)c(C)c1C	3	0	0	1
CCN(CC(=O)Nc1ccc(NC(C)=O)cc1)C(=O)c1ccc(N(C)S(=O)(=O)c2ccc(C)cc2)cc1	42*	1	-1	2
O=[N+]([O-])C1=CC=C2C(=NC3(CCCCC3)N2O)C1=NC1CCCCC1	3	6	-4	4
COCCNC(=O)C1(C)CCCN(Cc2ccc(OCc3ccccc3)cc2)C1 (stereo not given)	-2	5	1	-2
CCN(CC)CCN(C(=O)c1ccc2ncsc2c1)c1nc2cc3c(cc2s1)OCO3	1	53*	2	-9
COc1cc(/C=C(\C#N)c2nc3ccccc3s2)cc([N+](=O)[O-])c1O	1	2	-4	3
C[C@H](CO)N1C[C@H](C)[C@@H](CN(C)C(=O)CN2CCOCC2)Oc2cc(Br)ccc2S1(=O)=O	1	3	2	-4
CC(C)(C)OC(=O)C1[C@H](O)C=CC[C@H]1S(=O)c1ccccc1 (stereo not given in full)	0	16	2	-2
CC1CCN(S(=O)(=O)c2cccc(C(=O)NNC(=O)c3ccco3)c2)CC1	30*	4	5	1
Cc1nc(Cl)c(C(=O)NCCc2ccccc2)c(C)c1[N+](=O)[O-]	-1	-1	0	-2
CCOC(=O)C1=C(C)N=c2sc(=Cc3cc(Cl)c(OCC(=O)O)c(OC)c3)c(=O)n2C1c1ccccc1Cl (stereo not given)	0	9	1	0
Cc1cc(/C=C(/C#N)c2nc3ccccc3[nH]2)c(C)n1-c1cc(C(=O)O)cc(C(=O)O)c1	23*	16	1	13
CC(C)(C)c1csc(NNC(=O)c2ccc(Br)cc2)n1	3	23*	8	4
COc1ccc(/C=C/C(=O)c2cc(Br)ccc2O)cc1OC	6	6	6	2
CCOC(=O)c1sc2nc(CC(=O)OC)nc(NCc3ccco3)c2c1C	-3	22*	-1	2
COc1cccc2cc(-c3nnc(-c4ccccc4)o3)c(=O)oc12	21*	-1	2	1
CCOC(=O)NC(=O)/C(C#N)=C\Nc1ccc(Cl)cc1Cl	-4	-1	1	-3
CS(=O)(=O)c1ccc(Cl)c(NC(=O)CN2CCN(C(=O)c3cccs3)CC2)c1	23*	4	7	2
O=C(Nc1cccc(OCC(=O)N2CCOCC2)c1)c1cccc([N+](=O)[O-])c1	34*	-2	-3	1
CC1(C(=O)O)C=CCN1C(=O)c1ccccc1 (stereo not given)	5	1	-4	-2
O=C(NNC(=O)c1cccc(-n2cccc2)c1)c1ccccc1	1	4	4	2
COc1ccc(NC(=S)Nc2ncccc2C)cc1OC	-2	6	-2	-5
CC1=NN(c2ccc(Cl)c(C(=O)O)c2)C(=O)C1	7	4	2	6
SMILES	UHRF1 MBD2 ctr	PRMT1 FP inh	MBD2 inh	LEDGF integ inh
O=C(O)Cn1nnnc1SCC(=O)Nc1ccccc1F	26*	0	9	2
OC(c1ccc(-c2ccccc2)cc1)c1ncc(-c2ccc(F)cc2)[nH]1 (stereo not given)	2	-4	-3	4
COc1cc(Cl)c(C)cc1NC(=O)c1ccc(S(C)(=O)=O)cc1	24*	0	7	1
O=C(O)CCCNc1n[nH]c(=O)[nH]c1=O	26*	-2	1	1
COc1ccc(S(=O)(=O)Nc2cccc(S(=O)(=O)NC3=NCCC3)c2)cc1[N+](=O)[O-]	-3	0	4	2
COc1ccc(C=NOCC(=O)OCC(=O)Nc2ccc(OC)cc2)cc1	29*	1	-2	-3
